Data from PubChem BioAssay (NCI).
About 83,000 compounds went through this panel and 20% of them were active in at least one assay; those are over-represented in the sample as a whole.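 Values shown are percent growth following 48 h exposure of cells in 96-well plates to a single concentration of compound; below 10 was considered active.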 The source made the active and inactive calls.

tested on: UACC-257 melanoma; assay: NCI-60 one-dose screen, 48 h (100 = growth as untreated, 0 = no growth, -100 = all killed); conditions: 10 µM unless noted

SMILES | growth
O=c1ccc2nc(C(F)(F)F)nn(-c3ccccc3)c-2c1 | 35.6% (inactive)
O=P(O)(O)OCC1OC(n2cnc3c(NCc4ccccc4)ncnc32)C(O)C1O (stereo unspecified) | 115% (inactive)
Cc1cc2nc(-c3c(-c4ccc(F)cc4)nc4sccn34)[nH]c2cc1C | 109% (inactive)
CCOC(=O)N1CCN(S(=O)(=O)c2oc(-c3ccc(Cl)cc3)nc2C#N)CC1 | 84.1% (inactive)
CCCCCCCCn1ccc2cc(NC(=O)Cn3cc(CN4CCN(CC)CC4)nn3)ccc21 | 79.4% (inactive)
CC12CCC(/C(=C/NNc3ccc([N+](=O)[O-])cc3[N+](=O)[O-])C1=O)C2(C)C (stereo unspecified) | 64.4% (inactive)
COc1ccc(/C(C)=C(\c2ccc(OCCN3CCCCCC3)cc2)c2ccc(OC(=O)c3ccccc3)cc2)cc1 | -15.5% (active)
O=C(N/N=C/c1ccc([N+](=O)[O-])cc1)c1ccc2nc(-c3ccc(Cl)cc3)[nH]c2c1 | 25.1% (inactive)
COc1cc(/C=C\c2cc(/C=C\c3ccc(O)c(OC)c3)n(C(=O)CNc3ccc(Cl)cc3)n2)ccc1O | 70.2% (inactive)
CN(C)c1ccc(-c2cc(-c3ccc(Nc4nc(Nc5ccc(Cl)cc5)nc(Nc5ccc(Cl)cc5)n4)cc3)nc(N)c2C#N)cc1 | 99.1% (inactive)
Nc1ccc([N+](=O)[O-])cc1N=C/C=C/c1ccccc1 | 86.5% (inactive)
Cc1nc2sc(C(=O)Nc3cccc(Cl)c3)c(N)c2cc1C(O)c1ccccc1 (stereo unspecified) | 35% (inactive)
COc1cc(C2=NN(C(C)=O)C(c3ccc(N(C)C)cc3)C2)cc(OC)c1OC (stereo unspecified) | 76.7% (inactive)
COc1cc2c(cc1O)[C@@]1(C)[C@H](c3ccccc3Br)OC(=O)N1CC2 | 83.5% (inactive)
CC1(C)CC[C@]2(C(=O)O)CC[C@]3(C)C(=CC[C@@H]4[C@@]5(C)C[C@@H](Cc6cn([C@@H]7O[C@H](CO)[C@@H](O)[C@H](O)[C@H]7O)nn6)[C@H](O)C(C)(C)[C@@H]5CC[C@]43C)[C@@H]2C1 | 88.8% (inactive)
COc1cccc(Nc2ccnc3[nH]c4ccc([N+](=O)[O-])cc4c23)c1 | 57.4% (inactive)
N#Cc1c(NC(=O)c2cccs2)[n+]([O-])c2ccc(Cl)cc2[n+]1[O-] | 120% (inactive)
O=C1Nc2ccc(F)cc2/C1=N/c1nnc(Sc2ccccc2)s1 | 100% (inactive)

SMILES | growth
COc1ccc(/C=C/C(=O)c2ccc(NC(=O)CSc3nnc(-c4cc(-c5ccccc5)nc5ccccc45)n3-c3ccccc3)cc2)cc1 | 105% (inactive)
CCN1C(=O)N(CC)C2C1NN=C1SCC(=O)N12 (stereo unspecified) | 22.2% (inactive)
CC(=O)N/C(=C1/OC(C(O)C(O)C(O)CO)CN1C)[P+](c1ccccc1)(c1ccccc1)c1ccccc1 (stereo unspecified) | 104% (inactive)
CCOC(=O)Nc1nc2ccc(SCC(C)C)cc2s1 | 55% (inactive)
NNC(=S)N/N=C/c1ccccn1 | 45.7% (inactive)
Cc1[nH]c(/C=C/C(=O)c2ccc(C(F)(F)F)c(F)c2)c(C)c1C(=O)NCC(C)C | 99.2% (inactive)
N#Cc1c(N2CCOCC2)nc(=S)[nH]c1-c1ccccc1 | 91.8% (inactive)
Cc1cc(N2CCCCC2)nc(N2CCN(CC(=O)Nc3ccc4c(ccn4Cc4ccccc4)c3)CC2)n1 | 71% (inactive)
CC(C)c1ccc(C(=O)Nc2sc3cc(O)ccc3c2C#N)cc1 | 51.3% (inactive)
O=C(/C=C/C12c3ccccc3C(c3ccccc31)C1C(=O)NC(=O)C12)c1ccccn1 (stereo unspecified) | 33.8% (inactive)
CC(C)CSc1oc(-c2ccccc2)nc1S(=O)(=O)c1ccccc1 | 92.2% (inactive)
O=C(/C=C/c1ccc(Br)cc1)c1ccc(-n2cc(CN3CCN(c4cc5c(cc4F)c(=O)c(C(=O)O)cn5C4CC4)CC3)nn2)cc1 | 95.8% (inactive)
Nc1c(C(=O)Nc2ccncc2)sc2nc3c(cc12)CCCCC3 | 76% (inactive)
O=C(CCCCCCN1CC(=O)N2[C@@H](C3CCCCC3)c3[nH]c4ccccc4c3C[C@H]2C1=O)NO | 54.1% (inactive)
COc1ccc2[nH]cc(-c3nc(-c4cn(C)c5ccncc45)cs3)c2c1 | 92.7% (inactive)
O=C(/C=C\c1ccco1)/C=C/c1ccco1 | 100% (inactive)
O=C1NC(=C(Cl)Cl)/C(=N/S(=O)(=O)N2CCCCC2)N1 | 39.3% (inactive)
COc1ccc(C2=Nc3c(N)ncnc3NC(c3cccc(Nc4ccnc5cc(C(F)(F)F)ccc45)c3)C2)cc1 (stereo unspecified) | 74.9% (inactive)
